PubChem BioAssay AID1159580 (chemical genetic matrix, 2015)
Among all 5,500 compounds or so, about 2,000 (36%) were called active. Not shown: some 18% with an inconclusive outcome. No stated cut-off is given here; in the data, active means normalized growth mostly below about 0.91 (no sharp cut-off); inconclusive means no clear call, values can overlap the other calls; inactive means mostly above about 0.92. Some of the results follow.

Assay: chemical genetic growth profiling, strain panel (AID 1159580);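 further: tested at 20 µM; growth read once vehicle control cultures reached saturation at 30 °C; 1 = growth at the plate median or of vehicle wells; lower values mean less growth of the strain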
Settings: growth OD

Measured: normalized growth

COc1cc(O)c(C(=O)/C=C/c2ccccc2)c(OC)c1
inactive: S. cerevisiae deletion strains, locus YAL021C, strain ccr4, active compounds read low 0.998 | S. cerevisiae deletion strains, locus YAL026C, strain drs2, active compounds read low 0.945 | S. cerevisiae deletion strains, locus YAL030W, strain snc1, active compounds read low 0.941 | S. cerevisiae deletion strains, locus YBL061C, strain skt5, active compounds read low 0.928 | S. cerevisiae deletion strains, locus YBR021W, strain FUR4, active compounds read low 0.895 | S. cerevisiae deletion strains, locus YBR171W, strain sec66, active compounds read low 0.957 | S. cerevisiae deletion strains, locus YBR229C, strain ROT2, active compounds read low 0.942 | S. cerevisiae deletion strains, locus YBR231C, strain swc5, active compounds read low 0.917 | S. cerevisiae deletion strains, locus YCL029C, strain bik1, active compounds read low 0.923 | S. cerevisiae deletion strains, locus YCL061C, strain MRC1, active compounds read low 0.922 | S. cerevisiae deletion strains, locus YCL069W, strain vba3, active compounds read low 0.946 | S. cerevisiae deletion strains, locus YCR088W, strain abp1, active compounds read low 0.96 | S. cerevisiae deletion strains, locus YDL005C, strain med2, active compounds read low 0.98 | S. cerevisiae deletion strains, locus YDL035C, strain GPR1, active compounds read low 0.907 | S. cerevisiae deletion strains, locus YDL040C, strain nat1, active compounds read low 0.937 | S. cerevisiae deletion strains, locus YDL101C, strain DUN1, active compounds read low 0.916 | S. cerevisiae deletion strains, locus YDL185W, strain tfp1, active compounds read low 0.945 | S. cerevisiae deletion strains, locus YDR001C, strain nth1, active compounds read low 0.947 | S. cerevisiae deletion strains, locus YDR069C, strain doa4, active compounds read low 0.963 | S. cerevisiae deletion strains, locus YDR159W, strain sac3, active compounds read low 0.975 | S. cerevisiae deletion strains, locus YDR162C, strain NBP2, active compounds read low 0.947 | S. cerevisiae deletion strains, locus YDR297W, strain sur2, active compounds read low 0.947 | S. cerevisiae deletion strains, locus YDR334W, strain swr1, active compounds read low 0.972 | S. cerevisiae deletion strains, locus YDR335W, strain msn5, active compounds read low 0.949 | S. cerevisiae deletion strains, locus YDR388W, active compounds read low 0.932 | S. cerevisiae deletion strains, locus YEL003W, strain gim4, active compounds read low 0.914 | S. cerevisiae deletion strains, locus YEL037C, strain rad23, active compounds read low 0.948 | S. cerevisiae deletion strains, locus YEL061C, strain CIN8 (second series), active compounds read low 0.966 | S. cerevisiae deletion strains, locus YER016W, strain bim1, active compounds read low 0.945 | S. cerevisiae deletion strains, locus YER111C, strain swi4, active compounds read low 0.987 | S. cerevisiae deletion strains, locus YER167W, strain BCK2, active compounds read low 0.95 | S. cerevisiae deletion strains, locus YFR010W, strain ubp6, active compounds read low 0.944 | S. cerevisiae deletion strains, locus YGL078C, strain dbp3, active compounds read low 0.943 | S. cerevisiae deletion strains, locus YGL167C, strain pmr1, active compounds read low 0.921 | S. cerevisiae deletion strains, locus YGL173C, strain kem1, active compounds read low 0.921 | S. cerevisiae deletion strains, locus YGL227W, strain vid30, active compounds read low 0.968 | S. cerevisiae deletion strains, locus YHR013C, strain ard1, active compounds read low 1.01 | S. cerevisiae deletion strains, locus YHR027C, strain rpn1, active compounds read low 0.942 | S. cerevisiae deletion strains, locus YHR030C, strain SLT2, active compounds read low 0.924 | S. cerevisiae deletion strains, locus YIL066C, strain RNR3, active compounds read low 0.867 | S. cerevisiae deletion strains, locus YIL073C, strain SPO22, active compounds read low 0.733 | S. cerevisiae deletion strains, locus YIL125W, strain kgd1, active compounds read low 0.944 | S. cerevisiae deletion strains, locus YJL092W, strain hpr5, active compounds read low 0.945 | S. cerevisiae deletion strains, locus YJL095W, strain BCK1 (second series), active compounds read low 0.945 | S. cerevisiae deletion strains, locus YJL115W, strain asf1, active compounds read low 0.979 | S. cerevisiae deletion strains, locus YJL134W, strain LCB3, active compounds read low 0.953 | S. cerevisiae deletion strains, locus YJL154C, strain vps35, active compounds read low 0.975 | S. cerevisiae deletion strains, locus YJL168C, strain set2, active compounds read low 0.943 | S. cerevisiae deletion strains, locus YKL009W, strain mrt4, active compounds read low 0.89 | S. cerevisiae deletion strains, locus YKL085W, strain MDH1 (second series), active compounds read low 0.952 | S. cerevisiae deletion strains, locus YKL085W, strain MDH1, active compounds read low 0.952 | S. cerevisiae deletion strains, locus YKL190W, strain CNB1, active compounds read low 0.953 | S. cerevisiae deletion strains, locus YKR026C, strain gcn3, active compounds read low 0.95 | S. cerevisiae deletion strains, locus YKR091W, strain srl3, active compounds read low 0.942 | S. cerevisiae deletion strains, locus YLL026W, active compounds read low 0.937 | S. cerevisiae deletion strains, locus YLL041C, strain sdh2, active compounds read low 0.943 | S. cerevisiae deletion strains, locus YLR262C, strain YPT6, active compounds read low 0.708 | S. cerevisiae deletion strains, locus YLR342W, strain FKS1 (second series), active compounds read low 0.876 | S. cerevisiae deletion strains, locus YLR342W, strain FKS1, active compounds read low 0.93 | S. cerevisiae deletion strains, locus YLR357W, strain rsc2, active compounds read low 1.01 | S. cerevisiae deletion strains, locus YLR370C, strain arc18, active compounds read low 0.943 | S. cerevisiae deletion strains, locus YLR384C, strain iki3, active compounds read low 0.947 | S. cerevisiae deletion strains, locus YML016C, strain PPZ1, active compounds read low 0.931 | S. cerevisiae deletion strains, locus YMR058W, strain fet3, active compounds read low 0.918 | S. cerevisiae deletion strains, locus YMR125W, strain sto1, active compounds read low 0.893 | S. cerevisiae deletion strains, locus YMR129W, active compounds read low 0.937 | S. cerevisiae deletion strains, locus YMR231W, strain pep5, active compounds read low 0.967 | S. cerevisiae deletion strains, locus YNL067W, strain RPL9B, active compounds read low 0.925 | S. cerevisiae deletion strains, locus YNL128W, strain TEP1, active compounds read low 0.95 | S. cerevisiae deletion strains, locus YNL209W, strain ssb2, active compounds read low 0.95 | S. cerevisiae deletion strains, locus YNL248C, strain rpa49, active compounds read low 0.951 | S. cerevisiae deletion strains, locus YNL250W, strain rad50, active compounds read low 0.979 | S. cerevisiae deletion strains, locus YNL271C, strain bni1, active compounds read low 0.953 | S. cerevisiae deletion strains, locus YNL322C, strain KRE1 (second series), active compounds read low 0.947 | S. cerevisiae deletion strains, locus YNL322C, strain KRE1, active compounds read low 0.948 | S. cerevisiae deletion strains, locus YNR049C, strain mso1, active compounds read low 0.964 | S. cerevisiae deletion strains, locus YNR052C, strain pop2, active compounds read low 0.946 | S. cerevisiae deletion strains, locus YOL006C, strain TOP1, active compounds read low 0.733 | S. cerevisiae deletion strains, locus YOL012C, strain htz1 1.12 | S. cerevisiae deletion strains, locus YOR001W, strain rrp6, active compounds read low 0.894 | S. cerevisiae deletion strains, locus YOR061W, strain CKA2, active compounds read low 0.957 | S. cerevisiae deletion strains, locus YOR069W, strain VPS5, active compounds read low 0.94 | S. cerevisiae deletion strains, locus YOR080W, strain dia2, active compounds read low 0.966 | S. cerevisiae deletion strains, locus YOR270C, strain vph1, active compounds read low 0.811 | S. cerevisiae deletion strains, locus YOR316C, strain cot1, active compounds read low 0.931 | S. cerevisiae deletion strains, locus YPR141C, strain kar3, active compounds read low 0.96 | S. cerevisiae strains, strain wild type, active compounds read low 0.905
active: S. cerevisiae deletion strains, locus YAL013W, strain DEP1, active compounds read low 0.897 | S. cerevisiae deletion strains, locus YBR009C, strain hhf1, active compounds read low 0.846 | S. cerevisiae deletion strains, locus YBR023C, strain chs3, active compounds read low 0.893 | S. cerevisiae deletion strains, locus YBR279W, strain paf1, active compounds read low 0.894 | S. cerevisiae deletion strains, locus YCL011C, strain gbp2, active compounds read low 0.867 | S. cerevisiae deletion strains, locus YCL016C, strain dcc1, active compounds read low 0.861 | S. cerevisiae deletion strains, locus YDL074C, strain BRE1, active compounds read low 0.682 | S. cerevisiae deletion strains, locus YDL134C, strain PPH21, active compounds read low 0.807 | S. cerevisiae deletion strains, locus YDL192W, strain arf1, active compounds read low 0.796 | S. cerevisiae deletion strains, locus YDR101C, strain arx1, active compounds read low 0.857 | S. cerevisiae deletion strains, locus YDR137W, strain rgp1, active compounds read low 0.717 | S. cerevisiae deletion strains, locus YDR195W, strain ref2 1.18 [resistant] | S. cerevisiae deletion strains, locus YDR318W, strain mcm21, active compounds read low 0.816 | S. cerevisiae deletion strains, locus YDR392W, strain spt3, active compounds read low 0.373 | S. cerevisiae deletion strains, locus YDR502C, strain sam2, active compounds read low 0.819 | S. cerevisiae deletion strains, locus YER015W, strain faa2, active compounds read low 0.89 | S. cerevisiae deletion strains, locus YER110C, active compounds read low 0.863 | S. cerevisiae deletion strains, locus YER155C, strain BEM2 (second series), active compounds read low 0.807 | S. cerevisiae deletion strains, locus YER155C, strain BEM2, active compounds read low 0.625 | S. cerevisiae deletion strains, locus YGL086W, strain mad1, active compounds read low 0.794 | S. cerevisiae deletion strains, locus YGL240W, strain doc1, active compounds read low 0.819 | S. cerevisiae deletion strains, locus YGL248W, strain PDE1, active compounds read low 0.8 | S. cerevisiae deletion strains, locus YGL253W, strain hxk2, active compounds read low 0.85 | S. cerevisiae deletion strains, locus YGR135W, strain pre9, active compounds read low 0.83 | S. cerevisiae deletion strains, locus YGR229C, strain SMI1, active compounds read low 0.681 | S. cerevisiae deletion strains, locus YGR252W, strain gcn5, active compounds read low 0.667 | S. cerevisiae deletion strains, locus YHR079C, strain IRE1 (second series), active compounds read low 0.909 | S. cerevisiae deletion strains, locus YHR094C, strain hxt1, active compounds read low 0.917 | S. cerevisiae deletion strains, locus YHR129C, strain ARP1, active compounds read low 0.857 | S. cerevisiae deletion strains, locus YHR142W, strain chs7, active compounds read low 0.791 | S. cerevisiae deletion strains, locus YHR200W, strain rpn10, active compounds read low 0.891 | S. cerevisiae deletion strains, locus YIR030C, strain dcg1, active compounds read low 0.898 | S. cerevisiae deletion strains, locus YJL095W, strain BCK1, active compounds read low 0.574 | S. cerevisiae deletion strains, locus YJL129C, strain trk1, active compounds read low 0.779 | S. cerevisiae deletion strains, locus YJL164C, strain tpk1, active compounds read low 0.858 | S. cerevisiae deletion strains, locus YJL166W, strain qcr8, active compounds read low 0.792 | S. cerevisiae deletion strains, locus YJL187C, strain SWE1 (second series), active compounds read low 0.866 | S. cerevisiae deletion strains, locus YKL068W, active compounds read low 0.934 | S. cerevisiae deletion strains, locus YKL160W, strain elf1, active compounds read low 0.852 | S. cerevisiae deletion strains, locus YKR001C, strain vps1, active compounds read low 0.642 | S. cerevisiae deletion strains, locus YLL001W, strain dnm1, active compounds read low 0.899 | S. cerevisiae deletion strains, locus YLR027C, strain aat2, active compounds read low 0.859 | S. cerevisiae deletion strains, locus YLR039C, strain RIC1, active compounds read low 0.674 | S. cerevisiae deletion strains, locus YLR058C, strain SHM2, active compounds read low 0.848 | S. cerevisiae deletion strains, locus YLR102C, strain apc9, active compounds read low 0.922 | S. cerevisiae deletion strains, locus YLR221C, strain rsa3, active compounds read low 0.844 | S. cerevisiae deletion strains, locus YLR258W, strain gsy2, active compounds read low 0.907 | S. cerevisiae deletion strains, locus YLR262C, strain YPT6 (second series), active compounds read low 0.774 | S. cerevisiae deletion strains, locus YLR268W, strain sec22, active compounds read low 0.804 | S. cerevisiae deletion strains, locus YLR320W, strain mms22, active compounds read low 0.748 | S. cerevisiae deletion strains, locus YLR371W, strain rom2, active compounds read low 0.8 | S. cerevisiae deletion strains, locus YLR418C, strain cdc73, active compounds read low 0.41 | S. cerevisiae deletion strains, locus YML032C, strain rad52, active compounds read low 0.826 | S. cerevisiae deletion strains, locus YML120C, strain ndi1, active compounds read low 0.866 | S. cerevisiae deletion strains, locus YML124C, strain tub3, active compounds read low 0.923 | S. cerevisiae deletion strains, locus YMR078C, strain ctf18, active compounds read low 0.898 | S. cerevisiae deletion strains, locus YMR205C, strain PFK2, active compounds read low 0.805 | S. cerevisiae deletion strains, locus YMR223W, strain ubp8, active compounds read low 0.87 | S. cerevisiae deletion strains, locus YMR307W, strain GAS1, active compounds read low 0.502 | S. cerevisiae deletion strains, locus YNL071W, strain lat1, active compounds read low 0.503 | S. cerevisiae deletion strains, locus YNL233W, strain BNI4, active compounds read low 0.766 | S. cerevisiae deletion strains, locus YNL298W, strain CLA4, active compounds read low 0.879 | S. cerevisiae deletion strains, locus YNL307C, strain MCK1, active compounds read low 0.301 | S. cerevisiae deletion strains, locus YOL147C, strain pex11, active compounds read low 0.739 | S. cerevisiae deletion strains, locus YOR070C, strain gyp1, active compounds read low 0.897 | S. cerevisiae deletion strains, locus YOR083W, strain WHI5, active compounds read low 0.852 | S. cerevisiae deletion strains, locus YOR106W, strain vam3, active compounds read low 0.802 | S. cerevisiae deletion strains, locus YOR136W, strain idh2, active compounds read low 0.907 | S. cerevisiae deletion strains, locus YOR144C, strain elg1, active compounds read low 0.878 | S. cerevisiae deletion strains, locus YOR184W, strain ser1, active compounds read low 0.602 | S. cerevisiae deletion strains, locus YOR265W, strain rbl2, active compounds read low 0.903 | S. cerevisiae deletion strains, locus YOR290C, strain snf2, active compounds read low 0.853 | S. cerevisiae deletion strains, locus YPL051W, strain arl3, active compounds read low 0.82 | S. cerevisiae deletion strains, locus YPL078C, strain atp4, active compounds read low 0.864 | S. cerevisiae deletion strains, locus YPL106C, strain sse1, active compounds read low 0.772 | S. cerevisiae deletion strains, locus YPL240C, strain hsp82, active compounds read low 0.919 | S. cerevisiae deletion strains, locus YPR119W, strain clb2, active compounds read low 0.921 | S. cerevisiae deletion strains, locus YPR163C, strain tif3, active compounds read low 0.605 | S. cerevisiae deletion strains, locus YPR167C, strain met16, active compounds read low 0.869 | S. cerevisiae deletion strains, strain wtn01, active compounds read low 0.816
